# Bioassay records deposited in PubChem BioAssay by several laboratories.
# PrP 5UTR inh: inhibition of PrP 5' UTR reporter expression; cell-based PrP 5' UTR mRNA reporter, plate reader; inhibition, % (concentration not given with the values); 340,000 compounds, 0.35% hits; AID 488862, 2010; in the data active means inhibition above about 52%
# SARS 3CLpro inh: SARS-CoV 3CLpro protease inhibitors, primary screen, biochemical, quenched FRET; Replicase polyprotein 1ab (Severe acute respiratory syndrome coronavirus), P0C6X7; recombinant SARS-CoV 3CLpro, quenched FRET peptide cleavage; inhibition, % at 6 µM; 290,000 compounds, 0.14% hits; in the data active means inhibition above about 12%
# SSB-PriA inh: inhibitors of Klebsiella pneumoniae PriA binding to SSB C-terminal tail, primary screen, biochemical, AlphaScreen. 430,000 compounds, 0.6% hits. AlphaScreen SSBct-PriA binding, biotinylated peptide. PriA–SSB C-terminal tail interaction (Klebsiella pneumoniae). AID 1272365, 2023. inhibition, % at 33 µM; in the data active means inhibition mostly above about 37%, no sharp cut-off; inactive means mostly below about 20%
# Vc quorum ag: inducers of Vibrio cholerae quorum light production without autoinducers, primary screen, BH1578 luxS cqsA deficient, single point; V. cholerae BH1578 lux reporter, luminescence, 6 h; activation, % at 18.7 µM; 350,000 compounds, 0.16% hits; AID 588436, 2011; in the data active means activation mostly above about 9.7%, no sharp cut-off; inconclusive means no clear call, values can overlap the other calls; inactive means mostly below about 3.7%
# PrPC surface inh: inhibitors of human cell surface prion protein PrPC, primary screen, cell-based, TR-FRET; Major prion protein (Homo sapiens), P04156; TR-FRET read-out; inhibition, % at 13.8 µM; 370,000 compounds, 0.43% hits; AID 720596, 2013; in the data active means inhibition above about 24%
# PfHsp40 rescue: rescue of yeast from PfHsp40 toxicity, primary screen, S. cerevisiae, ATP luminescence | AID 504582, 2011 | growth rescue, % at 12.5 µM | 340,000 compounds, 0.68% hits | S. cerevisiae expressing PfHsp40, growth rescue; in the data active means growth rescue above about 28%, passing the limit was not always enough; inconclusive means no clear call, values can overlap the other calls;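 further: yeast W303a lacking pdr1 and pdr3 grown in galactose medium; growth measured after three days at 30 °C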
# PrPC confirm: confirmation of inhibitors of cell surface human prion protein, confirmation, cell-based, TR-FRET; 1,500 compounds, 65% hits; shares compounds with PrPC surface inh; inhibition, % at 13.8 µM; cell surface PrPC level; in the data active means inhibition above about 25%
# LD9 cytotox: cytotoxicity in LD9 cells, cytotoxicity control for cell surface PrPc inhibitor project, cell-based, luminescence, high throughput; shares compounds with PrPC surface inh; luminescence viability; inhibition, % at 13.8 µM; 1,500 compounds, 29% hits; AID 743201, 2013; in the data active means inhibition above about 9.5%
# Numbers stand for hits; n = inactive; u = inconclusive; x = no result given; + = active, no number. Compounds with a hit are over-represented: about 1.6% of the library has one in this group of screens.
SMILES,PrP 5UTR inh,SARS 3CLpro inh,SSB-PriA inh,Vc quorum ag,PrPC surface inh,PfHsp40 rescue,PrPC confirm,LD9 cytotox
Cc1ccccc1C(=O)NNc1ccc(-c2csnn2)cc1,n,n,n,n,24.6,n,n,n
COCCNC(=O)c1ccccc1-c1ccccc1C(N)=O,x,x,n,x,x,x,x,x
CCOc1ccccc1N=C1SCC(C)N1C(=O)C1CCN(c2ncnc3sc(C)c(C)c23)CC1 (stereo unspecified),n,x,n,n,40,n,56,n
CN(C)S(=O)(=O)c1ccc(N2CCCC2)c(C(=O)Nc2nc3ccccc3s2)c1,n,n,n,n,61,n,61,n
C=C1C(=O)[C@]23C[C@H]1CC[C@H]2[C@]1(C)CCC[C@@](C)(C(=O)OC)[C@H]1C[C@@H]3O,x,x,x,x,60,x,71,96
COc1cccc(NC(=O)c2nc(S(C)(=O)=O)ncc2Cl)c1,n,n,n,n,83,n,n,94
O=C(Nc1cccc(Cl)c1)Nc1ccc2c(c1)OCO2,n,n,n,n,32,n,31,n
O=C(Nc1ccc(Cn2cccn2)cc1)c1ccc(COc2cccc(Br)c2)cc1,n,n,n,n,28,n,26,n
CS(=O)(=O)N1N=C(c2ccccc2)C[C@H]1c1ccsc1,x,x,n,x,x,x,x,x
COc1cc(C(C)=O)ccc1OC(=O)c1cc2cccc(OC)c2oc1=O,n,n,n,n,n,n,x,x
COC(=O)c1cccc(Nc2c3c(nc4ccccc24)CCC3)c1,n,n,n,n,29,n,30,12
CCOc1cc(C(=S)N2CCCC2)ccc1OCc1ccccc1,n,n,n,n,27,n,n,n
COc1ccc(N(C)S(=O)(=O)c2cccc(C(=O)OC(C(=O)Nc3cc(C)cc(C)c3)c3ccccc3)c2)cc1 (stereo unspecified),n,n,n,n,26,n,n,n
COc1ccc(/C=N/NC(=S)SC)cc1OC,n,n,x,x,n,n,x,x
COC(=O)c1sc(N=NC(C(=O)Nc2cccnc2)=C(O)c2ccccc2)c(C(=O)OC)c1C,x,x,n,x,x,x,x,x
O=C(NCc1ccco1)c1cccc(NC(=O)c2ccco2)c1,n,n,n,n,n,n,x,x
O=C(O)c1cc(-c2ccc(Br)s2)nc2ccccc12,n,n,n,n,33,n,53,n
C[C@H]1CN=C(N(C)C)N1CCCC1CCCCC1,n,x,n,n,n,n,x,x
Cn1cc(C(=O)N2CCC3(CC2)OCCS3)nn1,x,x,n,x,x,x,x,x
CC(=O)NC(c1ccc(Cl)cc1)c1ccc2cccnc2c1O (stereo unspecified),n,x,n,n,40.0,u,35.2,33.4
Cc1ccc(N(C(=O)Cn2nnc3ccccc32)C(C(=O)NCc2ccco2)c2ccc(C)o2)cc1 (stereo unspecified),n,n,n,n,n,n,x,x
CC(C)COC(=O)CCn1[nH]c(=O)c2ccccc2c1=O,n,n,n,n,n,n,x,x
O=C(NCC1CCN(c2nc3ccccc3o2)CC1)Oc1ccccc1,x,x,n,x,x,x,x,x
C[C@@]12C(=O)N(c3cccc(F)c3)C(=O)N1[C@@H]1c3ccccc3OC[C@@H]1[C@H]2c1ccccc1,n,x,n,n,28.7,n,n,n
COc1ccc(S(=O)(=O)N2CCOCC2)cc1NC(=O)CSc1ccccc1,n,n,n,n,n,n,x,x
SMILES,PrP 5UTR inh,SARS 3CLpro inh,SSB-PriA inh,Vc quorum ag,PrPC surface inh,PfHsp40 rescue,PrPC confirm,LD9 cytotox
CC(C)(C)c1ccc(OCC(=O)Nc2ccncc2)c(Br)c1,n,n,n,n,n,n,x,x
COc1cc(NC(=S)NC(C)(C)C)c(OC)cc1Cl,n,n,n,n,25,n,n,n
C=C1C(C)C2C(Cc3ccccc3)NC(=O)C23OC(=O)/C=C/C(O)CCCC(C)C/C=C/C3C1O (stereo unspecified),n,x,n,n,25.7,n,n,14.1
COCCn1c(C)cc(C(=O)COC(=O)c2cc3c(s2)CCC3)c1C,n,n,n,n,n,n,x,x
CCSc1nc(N)c2c3c(sc2n1)CCC3,n,n,n,n,25,n,39,n
Cc1cccc(C(=O)N[C@H](C(=O)Nc2nc(C)cs2)C(C)C)c1,n,n,n,n,n,n,x,x
CC(=O)Nc1ccc(S(=O)(=O)Nc2c(C)nc(N(C)C)nc2C)cc1,x,x,n,x,x,x,x,x
CN(C)S(=O)(=O)c1ccc2c(c1)nc(CCC(=O)NCC1CCCCC1)n2C,n,n,n,n,n,n,x,x
CC(C)Sc1ccc(CC(=O)N(CCc2cccs2)C2CC2)cc1,x,x,n,x,x,x,x,x
COc1ccc(OC(F)(F)F)cc1CC1(C)C(=O)Nc2ccc(S(=O)(=O)NC3CCCCC3)cc21 (stereo unspecified),x,x,x,n,36,x,29,n
O=C(O)CSCc1ccc(O)c2ncccc12,x,x,n,x,x,x,x,x
Cc1ccc(-c2csc(NC(=O)c3cccc([N+](=O)[O-])c3C(=O)O)n2)cc1,n,n,n,n,n,n,x,x
COc1cc2c(cc1OC)CN(C(=O)CSc1nc3scc(-c4ccco4)c3c(=O)n1-c1ccccc1)CC2,x,x,n,x,x,x,x,x
COc1ccc(-n2c(SCC(=O)NCc3ccco3)nc3c(c2=O)SCC3)cc1OC,x,x,n,x,x,x,x,x
CN(C)c1ccc(C(CNC(=O)C(C)(C)C)N2CCc3ccccc3C2)cc1 (stereo unspecified),x,x,n,x,x,x,x,x
CCOC(=O)CN1C(=O)N(c2ccc(OC)cc2)c2ncccc2S1(=O)=O,x,x,n,x,x,x,x,x
Cc1[nH]c(=O)c(C#N)c(C)c1CSc1ncccn1,n,x,n,n,29,n,25,n
COc1ccc(C(=O)Nc2cccc(C(=O)NCc3ccco3)c2)cc1,n,n,n,n,27.1,n,n,n
O=C(Nc1nnc(C2CCCO2)o1)c1cc2ccccc2o1 (stereo unspecified),x,x,n,x,x,x,x,x
CCN=C1SC(CC(=O)Nc2sc(C)c(C)c2C(=O)OCC)C(=O)N1CC (stereo unspecified),x,x,n,x,x,x,x,x
O=C(O)c1ccccc1NS(=O)(=O)c1cccc(C(F)(F)F)c1,n,n,n,n,n,n,x,x
CSC[C@@](C)(O)CNC(=O)c1c(C)cc(C)cc1C,x,x,n,x,x,x,x,x
CS(=O)(=O)Nc1ccc(N2CCN(c3ccc(C(F)(F)F)cn3)CC2)nc1,n,n,n,n,n,n,x,x
O=S(=O)(NCc1ccc(C(O)c2ccccc2)s1)c1ccc(Cl)s1 (stereo unspecified),x,x,n,x,x,x,x,x
COc1ccc(N2CCN(C(=O)c3ccc(Br)cc3)CC2)c([N+](=O)[O-])c1,n,n,n,n,n,n,x,x
